Screening results as filed in PubChem BioAssay.
PERK inhibitor: block of dimerizer-induced PERK translation repression, primary screen, PERK inhibitor project, CHO PERK-DD cells, SEAP luminescence, HTS; 220,000 tested, 0.17% active; inhibition, % at 5.6 µM; CHO PERK-DD fusion, SEAP luminescence translation reporter;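 active = inhibition above the mean inhibition of all tested compounds plus 3 SD, set separately per screening campaign, cut at about 2.9% in these data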;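 also: PERK kinase domain activated by AP20187 dimerizer at 100 nM; 0% = DMSO with dimerizer and 100% = rapamycin at 8.4 µM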
Target sequence (Q9NZJ5 whole entry, looked up, the tested form may be a part): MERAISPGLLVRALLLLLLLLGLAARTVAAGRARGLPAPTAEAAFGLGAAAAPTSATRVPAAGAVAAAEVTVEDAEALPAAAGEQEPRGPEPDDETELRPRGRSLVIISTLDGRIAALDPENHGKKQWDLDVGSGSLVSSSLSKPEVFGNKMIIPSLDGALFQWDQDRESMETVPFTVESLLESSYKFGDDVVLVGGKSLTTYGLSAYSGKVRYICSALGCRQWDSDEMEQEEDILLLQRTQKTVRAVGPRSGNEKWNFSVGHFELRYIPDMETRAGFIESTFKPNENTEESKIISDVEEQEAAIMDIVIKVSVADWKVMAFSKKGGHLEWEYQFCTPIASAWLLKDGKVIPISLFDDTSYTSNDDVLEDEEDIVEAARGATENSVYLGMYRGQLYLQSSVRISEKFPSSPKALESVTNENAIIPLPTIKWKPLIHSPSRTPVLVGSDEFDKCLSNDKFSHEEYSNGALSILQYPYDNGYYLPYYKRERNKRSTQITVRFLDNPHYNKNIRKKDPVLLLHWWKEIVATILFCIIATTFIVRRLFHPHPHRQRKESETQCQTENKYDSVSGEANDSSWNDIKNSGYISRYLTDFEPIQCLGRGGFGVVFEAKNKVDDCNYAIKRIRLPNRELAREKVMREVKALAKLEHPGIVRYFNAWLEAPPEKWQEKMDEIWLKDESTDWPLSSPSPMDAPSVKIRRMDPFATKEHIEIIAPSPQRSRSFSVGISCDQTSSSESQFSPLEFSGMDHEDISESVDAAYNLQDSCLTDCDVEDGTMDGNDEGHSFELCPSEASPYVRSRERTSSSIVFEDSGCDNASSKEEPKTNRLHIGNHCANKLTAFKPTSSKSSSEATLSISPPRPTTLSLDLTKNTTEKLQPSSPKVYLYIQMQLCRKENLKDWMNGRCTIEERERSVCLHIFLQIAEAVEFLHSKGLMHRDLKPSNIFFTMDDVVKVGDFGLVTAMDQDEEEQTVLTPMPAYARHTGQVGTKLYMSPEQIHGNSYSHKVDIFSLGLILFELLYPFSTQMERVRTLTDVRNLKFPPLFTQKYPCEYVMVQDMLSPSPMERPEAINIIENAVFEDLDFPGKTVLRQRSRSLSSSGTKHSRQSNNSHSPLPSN
L929 necroptosis: inhibitors of zVAD-triggered necroptosis, primary screen, L929 cells | 220,000 tested, 0.38% active | AID 1377, 2008 | L929 zVAD necroptosis rescue, ATP luminescence, 24 h; with zVAD 60 µM | viability rescue, % at 10 µM;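 active = activation, scaled between plate controls, above about 75%, limit read from the data; inactive = activation under that limit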;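 also: 0% = zVAD with DMSO and 100% = DMSO alone without zVAD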
PKD1 kinase inh: inhibitors of human PKD1 kinase, biochemical, fluorescence polarization; 200,000 tested, 0.056% active; inhibition, % (no concentration beside the values); PKD1 kinase fluorescence polarization assay; in the data active = inhibition above about 50%
DTT redox prof: compounds producing H2O2 with reducing agent – biochemical, NIH compound library profiling, artefact control for MLSCN library redox annotation, primary screen. DTT-dependent redox cycling H2O2, phenol red/HRP absorbance; 100% = 100 µM peroxide control, 0% = buffer. activation, % at 10 µM. 200,000 tested, 0.03% active. AID 878, 2007;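 active = activation of at least 50% relative to the plate's high and low controls in the primary single-dose screen; inactive = activation below 50%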;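 also: compound incubated with DTT at 0.8 mM final as the reducing agent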
TNF necrop inh: inhibitors of TNF-alpha triggered necroptosis, primary screen, cell-based, Jurkat FADD-/-, single concentration; Jurkat FADD-/- TNF necroptosis rescue, ATP luminescence, 24 h; 0 = TNF only, 100 = no-TNF cells; 220,000 tested, 0.068% active; activation (protection from cell death), % at 10 µM;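 active = activation, meaning protection from cell death, of at least 50% relative to plate controls; inactive = activation below 50%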;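 also: necroptosis triggered by 40 ng/mL TNF-alpha added together with compound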
WT yeast gro inh: growth inhibition of WT strain, primary screen, mitochondrial fusion inhibitor project, WT and mutant strains, chemical genetic. mitochondrial fusion phenotypic screen. inhibition, % at 10 µM. 190,000 tested, 2.1% active. AID 1362, 2008; in the data active = inhibition above about 58%; tested in S. cerevisiae
Active calls of the source: *; · = no result shown. Sampled rows, rich in hits. Any-hit rate of the full collection: about 2.4%.

SMILES	PERK inhibitor	L929 necroptosis	PKD1 kinase inh	DTT redox prof	TNF necrop inh	WT yeast gro inh
Nc1nc2ccccc2n1/N=C/c1ccc(-c2ccccc2)o1	-0.5	8.6	-8.6	-3.2	0.6	35.0
CN1CCN(C(=O)c2cc(COc3ccc(F)cc3Cl)on2)CC1c1ccccc1 (stereo not drawn)	0.3	0.5	-0.9	-1.1	1.5	76.4
Nc1c(-c2ccccc2)c(CSc2nc3ccccc3[nH]2)nn1-c1cccc(Cl)c1	-1.0	0.6	-0.4	0.3	2.8	71.0*
COc1ccc(/C=C/C(=O)N2CCN(c3ccccn3)CC2)c2ccccc12	-1.2	1.7	-2.8	-0.2	-1.0	62.4*
Cc1ccc(C(=O)NC(=S)NCC(=O)c2ccccc2)cc1	0.4	1.0	4.0	-3.6	0.0	60.6*
O=C(N/N=C/c1ccc(OCC(=O)N2CCCCC2)cc1)c1ccccc1	-0.1	0.0	-9.9	-5.0	-2.4	-8.0
CCOC(=O)c1cc(C(=O)OCC)c(=O)[nH]c1N1CCCCC1	0.2	2.3	-0.7	-1.6	-0.9	-1.1
Cc1cccc(CC2SC(N)=NC2=O)c1 (stereo not drawn)	0.1	4.3	-3.4	-0.3	0.9	-11.9
COC(=O)C1=C(Nc2ccc(C)cc2)C=C(C)C(C(=O)OC)C1c1cccc(OC)c1 (stereo not drawn)	-1.4	-1.3	-4.0	0.2	-5.0	40.7
NC(=O)c1snnc1-c1ccccc1	-0.3	3.1	·	·	15.5	·
CNC(=O)COc1ccc(S(=O)(=O)Nc2ccc(OC)cc2)cc1	3.6*	10.3	3.0	0.0	1.7	-15.7
CC(C)c1ccccc1NC(=S)NC(C)c1ccccc1 (stereo not drawn)	-0.4	-0.9	-8.0	-0.2	-7.8	60.2*
O=C(c1cccc(COc2ccc(Cl)cc2Cl)c1)N1CCN(c2ccccn2)CC1	-0.7	0.6	-5.8	0.5	-2.0	77.1*
O=C(Cn1nnc2ccccc2c1=O)NCC1CCC(C(=O)O)CC1 (stereo not drawn)	3.2*	0.0	·	·	3.0	·
COc1ccc(C(CC(=O)O)NC(=O)COc2cc(C)ccc2C)cc1OC (stereo not drawn)	1.4	0.1	9.8	-0.2	0.2	-0.7
O=[N+]([O-])c1ccc(C[n+]2cccc3ccccc32)cc1	0.4	1.2	-5.1	-1.0	1.0	2.0
Cc1cc(Nc2cccc(Cl)c2)nc(NCc2ccccc2)n1	-0.6	0.5	11.6	-0.6	3.2	97.2*
CC1CC2=C(NC(=S)NC2c2ccccc2F)/C(=C/c2ccccc2F)C1 (stereo not drawn)	0.2	-1.1	-2.3	-0.8	-5.4	79.8*
COc1ccc(-c2c/c(=N\c3nc(-c4ccccc4)c(C)s3)c3ccccc3o2)cc1O	0.5	0.1	-5.2	1.7	-17.3	-9.0
CC(/C=N/Nc1nc2ccccc2[nH]1)=C\c1ccccc1	-0.7	55.0	4.0	0.8	3.7	89.6*
Cc1ccc(N=Nc2ccc(O)c3ncccc23)cc1	0.6	1.1	-12.9	0.5	-12.9	63.8*
O=C(/C=C/c1ccccc1[N+](=O)[O-])c1ccccc1Br	0.1	-1.1	2.4	-1.1	14.5	69.1*
COCC(C)NC(=O)/C(=C/c1ccccc1)c1ccccc1 (stereo not drawn)	0.5	0.6	0.9	0.4	-0.7	-4.7
Oc1ccc(Cl)cc1/C=C/c1ccc2cccc(O)c2n1	-0.9	31.4	-0.4	0.5	-2.7	71.3*
O=C(Nc1ccnc(-c2cccnc2)n1)c1cccs1	0.1	10.4	-2.5	-1.5	-0.4	-3.6
Oc1ccccc1Nc1nc(NCc2ccco2)c2ccccc2n1	-0.9	1.6	·	·	-6.4	·
O=C(CN1CCN(c2ccccn2)CC1)N(c1ccccc1)c1ccc2ccccc2c1	-1.4	-1.3	-6.7	-1.4	-5.6	62.6*
O=[N+]([O-])c1ccc(C[n+]2cccc3ccc4cccnc4c32)cc1	1.2	1.0	-2.9	0.4	-1.6	59.0*
FC(F)(F)c1cc(-c2ccccc2)nc(NCC2CCCO2)n1 (stereo not drawn)	0.0	1.9	-6.2	-0.8	1.0	27.8
Clc1ccc2c(N/N=C/c3ccccc3Br)ccnc2c1	0.0	0.2	3.0	·	0.8	94.9
